Screening results as filed in PubChem.
HCMV antiviral: blocks human cytomegalovirus replication; activity change, negative = inhibition, % at 57.5 µM; HFF cells, HCMV-luciferase reporter, 72 h; hits give low values; 4.5% of 410,000 active; in the data active means activity change below about -60%; inconclusive means no clear call, values can overlap the other calls; inactive means above about -39%
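HFF cells seeded 16 h at 37C, treated with compounds, infected with luciferase-reporter HCMV at MOI 1 PFU/cell; luciferase read at 72 h post infection, normalized to buffer-only and Salinomycin controls.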
Lassa entry inh: blocks Lassa virus binding to or entry into cells | Potency, µM (doses to about 37.9 µM), most hits filed as inhibitors | Lassa virus pseudotype entry inhibition, cell reporter | 1.2% of 300,000 active; calls by dose curve; tested in HEK293 cells; further: nearly all actives have a fitted effect of over 50% in size
VACV Venus inh: vaccinia inhibition (Venus reporter); Vaccinia virus Venus reporter expression, fluorescence; Potency, µM (titrated, usually from 36.5 µM), hits mostly inhibitors; 0.46% of 330,000 active; calls by dose curve; tested in A549 cells; further: nearly all actives have a fitted effect of over 30% in size
MARV entry inh: blocks Marburg virus binding to or entry into cells | 1.8% of 300,000 active | Potency, µM (highest dose often 37.8 µM), usual class: inhibitors | Marburg virus pseudotyped entry inhibition, cell reporter; calls by dose curve; tested in HEK293 cells
HCV inh: HCV inhibition; AID 651820; 3.4% of 340,000 active; Huh7.5.1 HCVcc-Cre infection, luciferase reporter, 44 h; Potency, µM (highest dose often 41.8 µM), hits mostly inhibitors; active means well fitted inhibition curve with a large enough effect; inconclusive means small, poorly fitted or top-dose-only effect, or another doubt; inactive means no such curve, though single readings can be large or run the other way
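Antiviral activity was scored by luciferase reporter output from cells infected with HCVcc-Cre (~0.5 moi) in presence of compound, 44 h infection period, cells seeded 1,000/well 4 h prior.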
Vaccinia mCherry: inhibitors of vaccinia virus infection (mCherry reporter signal); Potency, µM (top dose mostly 36.5 µM), usual class: inhibitors; Vaccinia virus mCherry reporter infection, fluorescence; 0.63% of 310,000 active; calls by dose curve; tested in A549 cells; further: nearly all actives have a fitted effect of over 35% in size
Of the large screens only hits and unclear results are named; the others gave an inactive call. A selection: hits, their analogues and other compounds. The true share with any hit is near 7.8%.

CC(=O)Nc1ccc(NC(=O)C2CC(=O)N(Cc3ccccc3)C2)cc1 (stereo not given)	none
CCOC(=O)C1=C(CNCc2ccccc2)NC(=O)NC1c1ccc(C)cc1 (stereo not given)	HCMV antiviral -69.7 (no result: HCV inh)
CCc1ccc(-c2cc3c(=O)n(CC(=O)NCCN4CCCCC4C)nc(C)n3n2)cc1 (stereo not given)	MARV entry inh inconclusive, HCV inh 11µM
Cc1c(Cl)cccc1NC(=O)CSc1ncnc2c1sc1ccccc12	Lassa entry inh inconclusive (no result: MARV entry inh, HCV inh)
COc1ccc(CN2C(=O)C(n3c(C)ccc3C)c3cc(F)ccc32)cc1 (stereo not given)	none (no result: Lassa entry inh, VACV Venus inh, MARV entry inh, HCV inh, Vaccinia mCherry)
O=C(Cc1cccs1)Nc1cccc(C(=O)Nc2ccc(C(=O)O)cc2)c1	none
COc1cc(OC)c(NC(=O)CCc2nc(C3=CCN(Cc4cccc(Cl)c4)CC3)no2)cc1Cl	none (no result: MARV entry inh, HCV inh)
COc1ccc(NC(=O)C(NC(=O)Cc2cccs2)c2ccccc2)cc1 (stereo not given)	HCMV antiviral -68, MARV entry inh inconclusive
CCOC(=O)Cc1nnc(Nc2cc(C)ccc2C)c2ccccc12	HCMV antiviral -60
Cc1ccc(-c2[nH]ncc2/C=N/n2c(COc3ccccc3)nc3ccccc3c2=O)cc1	HCMV antiviral -78, Lassa entry inh inconclusive, VACV Venus inh inconclusive, MARV entry inh inconclusive, HCV inh 11µM
COC(=O)[C@@]12C[C@@H](CC(=O)NCc3ccc(OC)c(OC)c3)C(=O)N(Cc3ccccc3)C1=CCC(C)(C)C2	none (no result: Lassa entry inh, MARV entry inh, HCV inh)
Cc1nnc(N/N=C/c2ccc(-c3ccccc3F)o2)n1N	Lassa entry inh inconclusive, VACV Venus inh 28.2µM, MARV entry inh inconclusive, Vaccinia mCherry inconclusive
CCCCS(=O)(=O)/C=C\C1C2C=CC(C2)C1S(=O)(=O)CCCC (stereo not given)	Lassa entry inh inconclusive (no result: Vaccinia mCherry)
CCN1C(=O)[C@H]2[C@H]3[C@H](O)[C@H](O)CC(=O)[C@@H]3CC[C@H]2C1=O	none (no result: HCMV antiviral, Lassa entry inh, MARV entry inh, HCV inh)
COc1ccc(-n2ncc3c2CC(C)(C)CC3NC(=O)c2ccoc2C)cc1 (stereo not given)	MARV entry inh inconclusive, HCV inh inconclusive
O=C(Cc1ccccc1)N(Cc1cccnc1)c1nc2c(F)cc(F)cc2s1	Lassa entry inh 13µM (no result: MARV entry inh, HCV inh)
Cc1cc(/C=N/n2c(COc3ccccc3)nc3ccccc3c2=O)c(O)c([N+](=O)[O-])c1	HCMV antiviral -63, Lassa entry inh inconclusive, VACV Venus inh inconclusive, MARV entry inh inconclusive, HCV inh inconclusive, Vaccinia mCherry 28µM
CCc1c(C)nc2nncn2c1Nc1ccc(Cl)cc1	HCMV antiviral inconclusive (no result: HCV inh)
CC1CCCCC12NC(=O)N(CC(=O)NCc1ccc3c(c1)OCO3)C2=O (stereo not given)	HCMV antiviral -80
CCc1cc2c(=O)[nH]c(-c3ccccn3)nc2s1	HCMV antiviral -101, Lassa entry inh 5.6µM, VACV Venus inh inconclusive, MARV entry inh 6.3µM, HCV inh inconclusive, Vaccinia mCherry 2.8µM
CC[C@H](C)C1OC(=O)[C@@H](C)[C@@H](CC)NC(=O)[C@H](C)N(C)C(=O)C(C)(C)C(=O)C(C)NC(=O)[C@H](Cc2ccc(OC)cc2)N(C)C(=O)[C@H](C(C)C)N(C)C(=O)CNC(=O)[C@H](CC(C)C)N(C)C(=O)CNC1=O (stereo not given in full)	VACV Venus inh 1µM, Vaccinia mCherry 0.89µM (no result: HCMV antiviral, Lassa entry inh, MARV entry inh, HCV inh)
CC(=O)C[C@H]1c2cc(F)cc(F)c2S(=O)(=O)N1C1CCN(Cc2ccccc2)CC1	none (no result: HCMV antiviral, Lassa entry inh, MARV entry inh, HCV inh)
O=C(O)c1ccccc1C(=O)N1CCc2c([nH]c3ccccc23)C1C(F)(F)F (stereo not given)	none
Cc1ccc(NS(=O)(=O)c2cc([N+](=O)[O-])ccc2NNC(=S)Nc2cccc(Cl)c2)c(C)c1	Lassa entry inh inconclusive, MARV entry inh inconclusive, HCV inh inconclusive (no result: HCMV antiviral)
COc1cnc(-c2ccccn2)nc1Sc1ccc(C)cc1	HCMV antiviral -81, Lassa entry inh inconclusive, VACV Venus inh inconclusive, MARV entry inh 6.3µM, HCV inh inconclusive, Vaccinia mCherry inconclusive
Cc1ccc(CSCC(=O)N2CCN(c3cc(Cl)ccc3C)CC2)cc1	none (no result: MARV entry inh, HCV inh)
O=c1c(C=NCCN2CCNCC2)c(O)n(C2CCCCC2)c(=O)n1C1CCCCC1	MARV entry inh 21µM, HCV inh inconclusive (no result: HCMV antiviral)
Cc1ccc(C(=O)N2c3ccccc3OCC2C)cc1 (stereo not given)	none (no result: Lassa entry inh, VACV Venus inh, MARV entry inh, Vaccinia mCherry)
CCOc1ccc(N(CC)C(=O)COc2cc(=O)n(C)c3ccccc23)cc1	HCMV antiviral -102.8 (no result: Lassa entry inh, VACV Venus inh, MARV entry inh, Vaccinia mCherry)
